Results from PubChem BioAssay AID977624 (Broad Institute, 2014).
Hit rate of the full screen: of about 1,800 compounds, fewer than 10 were called active. About 44% were inconclusive and are not listed.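 Rule for the calls: active = compound lowering the normal-ribosome reporter at least twice as much as the humanized-ribosome reporter, growth loss under a set limit; inconclusive = no clear call, values can overlap the other calls; inactive = the rest.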 A selection follows.

Assay: growth inhibition of wild-type GFP E. coli, dose response, h34 mutant RFP, cherry-pick (AID 977624)
Conditions: E. coli wild-type GFP strain growth, fluorescence, 24 h; series mostly up to 50 µM

outcome, inactive:
CN(C(=O)c1ccc(F)cc1)c1ccc(OCC(=O)Nc2ccccc2C(=O)O)cc1, CC(CCC(=O)O)C1CC[C@@]2(C)C3C(=O)CC4C(C)(C)C(O)CC[C@]4(C)C3C(=O)C[C@]12C (stereo not given in full), CCOc1ccc2nc(SCC(=O)Nc3cccc(S(=O)(=O)NC4=NCCCCC4)c3)[nH]c2c1, COc1ccc(-c2nnc(COc3ccc(Br)cc3C)o2)cc1, Cc1cccc(C)c1-n1nnnc1C1(C)CCC(=O)N1Cc1cccs1 (stereo not given), CCCC(=O)Nc1sc2c(c1C(=O)Nc1ccccn1)CCCC2, COc1ccc(NC(=O)c2cccs2)cc1C(=O)N1CCN(c2ccccc2)CC1, CC(C)Nc1nnc(SCC(=O)Nc2sccc2C#N)s1, COc1cc(NC(=O)c2ccc(Cl)cc2)c(OC)cc1NC(=O)CN1CCCCC1, CN(C)CCCN(C(=O)COc1ccc(Cl)cc1)c1nc2ccc(F)cc2s1, Cc1cccc(CSCC(=O)N2CCN(S(=O)(=O)c3ccccc3C#N)CC2)c1, COc1cc(OC)cc(C(=O)Nc2ccc(C(=O)Nc3ccccc3OC)cc2)c1, CC(C)Oc1ccc(C(=O)Nc2cccc3cccnc23)cc1, CC(C)CC#Cc1ccc2c(c1)O[C@@H](CN(C)Cc1ccccn1)[C@H](C)CN([C@H](C)CO)S2(=O)=O, CCCC(=O)Nc1cccc(C(=O)Nc2ccccc2OCC)c1, CC(C)(Nc1ccccc1)C(=O)c1ccccc1, COC(=O)c1ccccc1OCCOCCOc1cccc2ccc(C)nc12, Nc1ccccc1Nc1ccc([N+](=O)[O-])cc1[N+](=O)[O-], Cc1ccccc1CSc1nnc(-c2ccncc2)o1, O=C(CCNc1cccc(Cl)c1)c1cccs1, C[C@@H]1CCCCO[C@@H](CN(C)C)[C@@H](C)CN([C@H](C)CO)C(=O)c2cc(NC(=O)Nc3cccc4ccccc34)ccc2O1, Cc1ccc(C2NC(c3ccc(C)cc3)C(C)C(=O)C2C)cc1 (stereo not given), Cc1ccc(-c2c[n+](CC(=O)OCc3ccccc3)c3n2CCC3)cc1, Cc1noc(C)c1NC(=O)Nc1ccc2c(c1)C(=O)N([C@@H](C)CO)C[C@H](C)[C@H](CN(C)C(=O)Nc1ccc3c(c1)OCO3)OCCCC[C@H](C)O2, COc1ccc(-c2cc(C(=O)N(C)CCc3ccc(OC)c(OC)c3)c3ccccc3n2)cc1, c1ccc(Sc2ncnc3ccccc23)cc1, Cc1nc(SCC(=O)Nc2ccc3c(c2)OCCO3)nc(C)c1C, CCCN(Cc1ccco1)S(=O)(=O)c1ccc(OC)c(OC)c1, CCOC(=O)c1cc(C)nc(N2CCCCC2)c1C#N, Cn1cc(CN2CCCC(C(=O)c3cccs3)C2)c(-c2cccc(Cl)c2)n1 (stereo not given), Nc1nc(-c2cc(-c3ccccc3)no2)cs1, Cc1cccc(C(=O)NCC(=O)NCCSc2ccc(Br)cc2)c1, N#CCC(=O)Nc1ccc(C(=O)OCC(=O)Nc2ccc3ccccc3c2)cc1, CCOc1cc(/C=C(\CC(=O)O)c2nc3ccccc3s2)ccc1OC, COc1ccc(-c2nc3ccc(Cl)cn3c2Cc2cccc(F)c2)cc1OC, COC(=O)c1sccc1NC(=O)Cn1nnc(-c2ccccc2C)n1, CCOc1ccc2nc(NC(=O)CSc3nc(SC)ns3)sc2c1, O=C1CN(C(=O)c2ccc(Cl)c(S(=O)(=O)N3CCc4ccccc43)c2)c2ccccc2N1, COc1ccccc1C1CCN(C(=O)c2ccco2)CC1, Cc1ccccc1SCC(=O)OCC(=O)Nc1sccc1C(N)=O, COc1ccc(-c2csc3ncn(-c4ccc(C)cc4)c(=O)c23)cc1OC, O=C(COC(=O)C12CC3CC(CC(O)(C3)C1)C2)NCCc1ccc(Cl)cc1, CCCc1c(C(=O)Nc2ccc(OC)cc2)cnn1-c1ccccc1, C=CCn1c(SCC(=O)Nc2ccc3c(c2)OCCO3)nnc1-c1ccco1, C[C@@H]1CCCCO[C@H](CN(C)C(=O)CCCN(C)C)[C@@H](C)CN([C@@H](C)CO)C(=O)c2cc(NC(=O)Nc3cccc4ccccc34)ccc2O1, CCn1nc(Cc2cccc3ccccc23)c(C#N)c1N, O=S(=O)(NCC1CCCO1)c1ccc(-c2ccc(Cl)cc2)cc1 (stereo not given), Cc1ccccc1COc1ccc(-c2nn[nH]n2)cc1, CCc1ccc2[nH]c(C(=O)Nc3ccc4c(c3)OCO4)cc2c1, COc1ccc(Cl)cc1NC(=O)C1Cc2ccccc2CN1S(C)(=O)=O (stereo not given), CC(C)(C)c1ccc(-c2noc(CCC(=O)NCc3ccco3)n2)cc1, CN(Cc1nnc(-c2ccc(F)cc2)o1)c1ccccc1, Cc1ccc(Cn2cnc3ccccc32)cc1, O=C(CSc1ccc(-c2cccnc2)nn1)N1CCCc2ccccc21, O=C1c2ccccc2C(c2nnnn2C2CCCCC2)N1CCc1ccc(O)cc1 (stereo not given), CCOC(=O)C1CCCN(Cc2c(Cl)cccc2Cl)C1 (stereo not given), CCOc1ccc2nc(SCC(=O)Nc3nonc3C)[nH]c2c1, CCCCCc1nnc(NC(=O)C2COc3ccccc3O2)s1 (stereo not given), O=C(Cc1cccc(NC(=O)C2CCCN(C(=O)CCc3ccccc3)C2)c1)Nc1cccc(C(=O)N2CCCCC2)c1 (stereo not given), CCN(CC)CCn1c(SCC(=O)Nc2cccc(OC)c2)nc2c(sc3ccccc32)c1=O, COc1ccccc1CCNC(=O)c1cccc(NC(=O)CC2SC(N3CCCCC3)=NC2=O)c1 (stereo not given), Cc1cc(C(=O)COC(=O)CNC(=O)c2ccccc2)c(C)n1CC1CCCO1 (stereo not given), COc1ccc(NC(=O)c2cccc(Oc3ccc([N+](=O)[O-])cc3Cl)c2)cc1, Cc1ccc(S(=O)(=O)Nc2ccc3c(c2)C(=O)N([C@@H](C)CO)C[C@@H](C)[C@H](CN(C)C(=O)c2ccccc2)OCCCC[C@@H](C)O3)cc1, CCOc1ccc(CN(C)C(=O)c2ccc(NS(=O)(=O)c3ccc4[nH]c(=O)[nH]c4c3)cc2)cc1, CCc1nc2ccccc2n1CCc1ccccc1, CCc1cc(C(=O)N2CCCC(C(=O)c3cccc4ccccc34)C2)n(C)n1 (stereo not given), C=C(C)Cn1c(=O)c2c(nc3n2CCCN3Cc2ccccc2)n(C)c1=O, O=C(O)CCN(Cc1ccccc1)S(=O)(=O)c1ccccc1Cl, NC(=O)CSc1nc2cc([N+](=O)[O-])ccc2n1-c1cccc(C(F)(F)F)c1, CCC(C(=O)NCCc1ccc(C)cc1)n1nc(C)c2c(C)n(-c3ccccc3)nc2c1=O (stereo not given), CCOc1ccccc1OCCCC(=O)N1CCN(S(=O)(=O)c2cc(F)ccc2F)CC1, CN(Cc1ccc(F)cc1)C(=O)CN1CCN(S(=O)(=O)c2ccc3c(c2)OCCCO3)CC1, Cc1cccc(-c2nsc(SCC(=O)NCC3CCCO3)n2)c1 (stereo not given), Cc1cc(C)n2nc(C(=O)Nc3cccc(S(=O)(=O)N(C)c4ccccc4)c3)nc2n1, CC(=O)c1ccc(N2CCN(C(=O)C3CCN(S(=O)(=O)c4ccc5c(c4)CC(C)N5C(C)=O)CC3)CC2)cc1 (stereo not given), Cc1cc(C)c(NC(=O)C(C)c2cccc(C(=O)c3ccccc3)c2)c(C)c1 (stereo not given), COCC#Cc1ccc2c(c1)O[C@H](CN(C)C(=O)c1ccccc1)[C@@H](C)CN([C@H](C)CO)S2(=O)=O, C=CCn1c(SCc2n[nH]c(=S)n2-c2ccccc2)nnc1-c1ccccc1, CC(=O)c1ccccc1OCCOCCOCCOc1ccccc1C(C)=O, Brc1ccccc1CN1CCC(Cc2ccccc2)CC1, CCn1cc(CCC(=O)NCCc2ccccc2)c2ccccc21, COc1ccccc1N(C)S(=O)(=O)c1ccc(Cl)c(C(=O)NC2=NCCS2)c1, O=C(COC(=O)CNC(=O)c1ccc(F)cc1)Nc1cccc(S(=O)(=O)N2CCCC2)c1, COC(=O)c1ccc2nc(-c3cccc(Br)c3)c(Cc3ccsc3)n2c1, COc1cccc(C(=O)C2CCCN(C/C=C/c3ccccc3OC)C2)c1 (stereo not given), O=C(NCc1ccccc1)c1cc(S(=O)(=O)N2CCCCC2)ccc1N1CCOCC1, CC(=O)c1c(N2CCOCC2)nc2ccc(Cl)cc2c1-c1ccccc1, O=C(NCc1nnnn1-c1ccc(Cl)cc1)c1ccc([N+](=O)[O-])o1, O=C(CCC(=O)N1CCN(c2ccc(F)cc2)CC1)N1CCN(c2ccc(F)cc2)CC1, COc1cccc(-c2ccc(SCc3ccccn3)nn2)c1, CCC(C(=O)NC1CCCC1)n1c(-c2ccnc3ccccc23)nc2ccccc21 (stereo not given), C=CCNC(=O)c1ccccc1CCc1ccccc1, C=CCN(CC(O)c1cccc([N+](=O)[O-])c1)C(C)CCc1ccccc1 (stereo not given), CO[C@@H]1CN(C)C(=O)c2cc(NC(=O)C3CCCC3)ccc2OC[C@@H](C)N(C(=O)Nc2ccc(C(F)(F)F)cc2)C[C@H]1C, COc1ccc(OC)c(CN2CCCC(C(=O)c3ccccc3SC)C2)c1 (stereo not given), CCN1CCN(c2c(Cl)cccc2NC(=O)c2ccc([N+](=O)[O-])o2)CC1, CCN(C(=O)CSc1cc(C)c2ccc(OC)cc2n1)C1CCS(=O)(=O)C1 (stereo not given), Cc1noc(NS(=O)(=O)c2ccc(NC(=O)c3cc(-c4ccccc4Cl)nc4ccccc34)cc2)c1C, O=C(COC(=O)C1CC1)Nc1nc(-c2ccc(F)c(F)c2)cs1
